From the supplement of paper PMC12350171
Structures can show the parent of a compound that is named as a salt. Values without a mark were called inactive.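 Rule for the calls: active = AUC significantly below DMSO controls by Student t-fit with adjusted P under 0.01; inactive = not significantly reduced.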

Tested on: Haemophilus parainfluenzae
Experiment: growth AUC normalised to DMSO control (fraction of control); higher = less growth inhibition, active = hit call of the paper
Conditions: 20 µM
Method in brief: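 For the AUC endpoint, growth curves were integrated by the trapezoidal rule up to the exponential-to-stationary transition and normalised to DMSO controls on the same plate. The curves came from OD578 readings taken hourly for 24 h, in three biological replicates. Pathogens had been passaged anaerobically twice and inoculated at an OD578 of 0.01 into pre-reduced mGAM plates carrying 20 μM compound and 1% DMSO, sealed with breathable membranes. Medium for Haemophilus parainfluenzae also contained hemin and NAD.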

| Structure (SMILES) | growth AUC normalised to DMSO control |
| --- | --- |
| C[C@]12C=CC(=O)C=C1CC[C@@H]1[C@@H]2C(=O)C[C@@]2(C)[C@H]1CC[C@]2(O)C(=O)CO [Prednisone] | 1.01 |
| CN1CCN2c3ccccc3Cc3ccccc3C2C1 (stereo not given) [Mianserine hydrochloride] | 0.903 |
| CCOC(=O)O[C@]1(C(=O)COC(=O)CC)CC[C@H]2[C@@H]3CCC4=CC(=O)C=C[C@]4(C)[C@H]3[C@@H](O)C[C@@]21C [Prednicarbate] | 1.16 |
| O=C(O)/C=C/c1ccc(Cn2ccnc2)cc1 [Ozagrel hydrochloride] | 1.03 |
| CCN(CC)Cc1cc(Nc2ccnc3cc(Cl)ccc23)ccc1O [Amodiaquine dihydrochloride dihydrate] | 0.992 |
| CC1Cc2ccccc2N1NC(=O)c1ccc(Cl)c(S(N)(=O)=O)c1 (stereo not given) [Indapamide] | 1.03 |
| NCCNCCNCCNCCN [Tetraethylenepentamine pentahydrochloride] | 0.971 |
| COc1ccc(C(=O)c2ccccc2)c(O)c1 [Oxybenzone] | 1.06 |
| CC(C)(C)NC(=O)[C@H]1CC[C@H]2[C@@H]3CC[C@H]4NC(=O)C=C[C@]4(C)[C@H]3CC[C@]12C [Finasteride] | 1.06 |
| O=C(O)c1cc(-c2ccc(F)cc2F)ccc1O [Diflunisal] | 0.916 |
